Records with an inconclusive call do not appear. Calls of active or inactive are those of the source. The call rests on the fitted dose curve; in most records, active means well fitted inhibition curve with a large enough effect; inconclusive means small, poorly fitted or top-dose-only effect; inactive means no such curve, though single readings can be large or run the other way.
assay: Counterscreen Assay for Inhibitors of the ERK Signaling Pathway using a Homogeneous Screening Assay; settings: AlphaScreen bead counterscreen in cell lysate, 5 h; series mostly up to 45.6 µM; activity change, negative = inhibition: at the top concentration
Source text: qHTS Assay for Inhibitors of the ERK Signaling Pathway using a Homogeneous Screening Assay
NIH Chemical Genomics Center [NCGC]
NIH Molecular Libraries Screening Centers Network [MLSCN]
Assay Submitter (PI): Dr. Wei Zheng, NCGC/NIH
The Ras/extracellular-signal-regulated kinase (ERK) mitogen activated protein (MAP) kinase signaling pathway (ERK1/2 cascade) plays is a key role in transmitting signals from the cell surface to the nucleus (Nishida and Gotoh 1993; Chang and Karin, 2001). The cascade is initiated by the small G-protein Ras, which recruits Raf […], where activation occurs. Alternatively, this pathway can be activated by elevating intracellular cAMP.
Activation of the ERK pathway is essential in increased cell division and cell survival. Sustained and constitutive activation of the ERK pathway, however, has been linked to uncontrolled cell proliferation, increased cell survival, and tumor progression. Thus, the ERK has been as an attractive target for cancer chemotherapy in the past few years (Sebolt-Leopold and Herrera, 2004). Given its physiological and pathological importance, assessment of ERK phosphorylation has been broadly performed in both basic research and drug discovery. Most assays for the measurement of ERK phosphorylation use the antibody-based detection methods, such as western blot and ELISA. These assays require multiple reagent additions with cell wash steps and are not suitable for high-throughput screening.
The current cell-based ERK phosphorylation assay was performed using AlphaScreen platform. AlphaScreen is a two bead-based proximity-dependent chemical energy transfer luminescent assay platform. The assay reagents (ERK SureFire(TM) kit) were supplied from TGR BioSciences (Australia). In the presence of specific antibodies, phosphorylated ERK will bring "donor" and "acceptor" beads to a proximity range (<200 nm), and subsequently lead a chemical luminescent reaction upon exciting donor beads with 680 nm laser. To exclude the assay-related false positives, we used a biotinylated rabbit IgG to perform a counter-screen. The biotinylated antibody mimics the phosphorylated ERK1/2 for bringing streptavidin coated beads and protein-A coated beads to a proximity range for the AlphaScreen detection.
NCGC Assay Protocol Summary:
Biotinylated rabbit IgG was used to perform a counter-screen in the context of an AlphaScreen assay kit provided by PerkinElmer. Data were normalized to the controls for basal activity (DMSO only) and 100% activation (25 nM IgG). AC50 values were determined from concentration-response data modeled with the standard Hill equation.
(1) Seed 4 ul/well of resuspended frozen HEK293 cells containing 2000 cells in white 1536-well plates for overnight with 1% FBS at 37C under a humidified atmosphere containing 5% CO2 and 95% air.
(2) Add 23 nL compounds in DMSO solution. The final titration was 0.6 nM to 46 uM.
(3) Incubate at 37C for 30 min.
(4) Dispense 0.5uL vasopressin (25 nM in final)
(5) Incubate at 37C for 5 min.
(6) Dispense 0.5uL of 1:2 diluted 5x lysis buffer.
(7) Incubate at 37C for 10 min.
(8) Dispense 1.5uL of mixture of activation buffer and reaction buffer with AlphaScreen beads (streptavidin donor beads and protein-A acceptor beads, 10 ng/well for each).
(9) Incubate at room temperature for 5 hr.
(10) Detect the assay plate in an EnVision plate reader (PerkinElmer) using the AlphaScreen detection mode.
Keywords: ERK, MEK, type-1 vasopressin receptors, homogenous, cell-based kinase assay, MLSMR, MLSCN, NIH Roadmap, qHTS and NCGC

Compound	Potency	activity change, negative = inhibition
N#CC(C#N)=c1ccc2c(c1)N1C3=C(CCCC3)CC3CCCCC31N=2 (stereo not given)	4.47 µM (active)	–
Cc1cc(-c2ccccc2)n(-c2cc(N/N=C/c3ccccc3O)ncn2)n1	–	-26.9% (inactive)
CCOc1ccc(/C(O)=C2/C(=O)C(=O)N(c3ncccn3)C2c2ccccc2)cc1 (stereo not given)	–	-14% (inactive)
C/C(=N\Nc1nnc(-c2ccccc2)c(-c2ccccc2)n1)c1cccc([N+](=O)[O-])c1	–	-10% (inactive)
O=C(Nc1nccs1)c1cc2sccc2n1Cc1ccc(F)cc1	–	7.37% [at 57.5 µM] (inactive)
COc1ccc(CC(=O)Nc2cccc(-c3nnc(-c4cccc(C)c4)o3)c2)cc1OC	–	9.16% [at 57.5 µM] (inactive)
Cc1ccc(Nc2ncnc3sc(C)c(C)c23)cc1	–	-17.7% (inactive)
COc1ccc(C(=O)OC(COc2ccccc2)Cn2ccnc2)cc1 (stereo not given)	–	-26.4% (inactive)
COC(=O)c1cc(-c2ccc(OC)c(OC)c2)on1	–	-10.6% [at 57.5 µM] (inactive)
Cc1ccc(Nc2ncnc3sc(C)c(C)c23)cc1C	–	-15.2% (inactive)
CS(=O)(=O)CCNCc1nc(-c2ccc3ncnc(Nc4ccc(OCc5cccc(F)c5)c(Cl)c4)c3c2)cs1	–	-9.75% (inactive)
Cc1sc2ncnc(Nc3ccccc3)c2c1C	–	-11.9% (inactive)
Cn1c(=O)cc(Nc2ccccc2)c2c(=O)n(-c3ccccc3)c(=O)n(-c3ccccc3)c21	–	-33.4% (inactive)
COc1ccc(-c2n(CC(=O)OC3CC(C)CCC3C(C)C)c3ccccc3[n+]2C)cc1 (stereo not given)	–	-15% (inactive)
CCOC(=O)c1ccc(NC(=O)c2ccc(C)c(S(=O)(=O)N3CCOCC3)c2)cc1	–	-20.2% [at 57.5 µM] (inactive)
COc1cc(C(=O)Nc2nc(-c3cccs3)cs2)cc(OC)c1OC	–	-25.6% [at 57.5 µM] (inactive)
COc1cc(C2CC(=O)c3c([nH]c(C(=O)OCCOC(C)C)c3C)C2)cc(OC)c1OC (stereo not given)	–	4.07% [at 57.5 µM] (inactive)
C=C[C@]1(C)CC(=O)[C@@]2(O)[C@@]3(C)C(O)CCC(C)(C)C3C(O)C(OC(C)=O)[C@@]2(C)O1 (stereo not given in full)	–	-10.3% (inactive)
Fc1cccc(Nc2ncnc3sc4c(c23)CCC4)c1	–	-7.2% (inactive)
C=CS(=O)(=O)c1ccc(Oc2ccc(S(=O)(=O)C=C)cc2)cc1	–	-15.2% [at 57.5 µM] (inactive)

Compound	Potency	activity change, negative = inhibition
Fc1ccc(Nc2ncnc3sc4c(c23)CCC4)cc1F	–	-2.34% (inactive)
CN(C)c1cc2c(Nc3ccc4c(cnn4Cc4ccccc4)c3)ncnc2cn1	–	-6.45% (inactive)
Nc1nc2c3ccccc3nc(C3CC3)n2n1	–	-17.4% [at 57.5 µM] (inactive)
c1ccc(Nc2ncnc3ccc(-c4cccnc4)cc23)cc1	–	-11.4% (inactive)
N#CC(C#N)=C1C=CC=CN1/C(=C\c1ccco1)C(=O)c1ccc(Cl)cc1	–	-19.5% (inactive)
CN(C)CCCn1cc(C2=C(c3c[nH]c4ccccc34)C(=O)NC2=O)c2ccccc21	35.5 µM (active)	–
COc1ccc(C2=Nn3c(nnc3-c3ccccc3OC)SC2)cc1OC	–	7.65% [at 57.5 µM] (inactive)
Cc1sc2ncnc(Sc3nnnn3-c3ccc(Cl)cc3)c2c1C	–	-12.9% (inactive)
COc1cc2ncnc(NCc3cccc(Cl)c3)c2cc1OC	–	-22.8% (inactive)
CC(/C=C/c1ccccc1)=N\Nc1ccccc1[N+](=O)[O-]	3.16 µM (active)	–
c1ccc(-c2csc(-c3nc4ccccc4[nH]3)n2)cc1	–	-18.4% [at 57.5 µM] (inactive)
CCN(C1CCCCC1)S(=O)(=O)c1ccc(S(=O)(=O)NCc2ccncc2)cc1	–	9.89% [at 57.5 µM] (inactive)
Fc1ccc(Nc2ncnc3sc4c(c23)CCC4)cc1	–	-3.12% (inactive)
CC(=O)N1CCC(=NNc2nc3ccccc3s2)CC1	–	-11.1% (inactive)
c1ccc(Nc2ncnc3sc4c(c23)CCC4)cc1	–	-12.1% (inactive)
O=C1c2ccc(O)c(O)c2C(=O)c2c(O)ccc(O)c21	4.47 µM (active)	–
Cc1noc(NS(=O)(=O)c2ccc(NC(=O)COc3ccc(Cl)cc3Cl)cc2)c1C	–	-16% [at 57.5 µM] (inactive)
C=C[C@@]1(C)CC(=O)[C@@]2(O)[C@@]3(C)[C@@H](O)CCC(C)(C)[C@@H]3[C@H](O)[C@H](OC(C)=O)[C@@]2(C)O1	–	-8.35% (inactive)
COc1ccc(CC(=O)Nc2cccc(-c3nnc(-c4ccc(C)cc4)o3)c2)cc1OC	–	16.5% [at 57.5 µM] (inactive)
CCCCC[C@H](O)C=C[C@H]1[C@H](O)CC(=O)[C@H]1CCCCCCC(=O)O	–	-32.4% [at 57.5 µM] (inactive)
